The record followed here is PubChem BioAssay AID1733 (National Center for Advancing Translational Sciences (NCATS), 2009).

Molecules are shown by their SMILES. Values joined by “and” are separate entries in the source; they are usually repeats but may differ in a detail not shown here. Equal entries are not always repeated. Records with an inconclusive call do not appear. Entries that show only a call come without a potency. Active and inactive are the calls of the source. Calls come from the whole dose curve; as a rule, active = well fitted inhibition curve with a large enough effect; inconclusive = small, poorly fitted or top-dose-only effect; inactive = flat fitted curve, though single readings scatter.

Sequence of Luciferin 4-monooxygenase (Photinus pyralis) (P08659 whole entry, looked up, canonical isoform): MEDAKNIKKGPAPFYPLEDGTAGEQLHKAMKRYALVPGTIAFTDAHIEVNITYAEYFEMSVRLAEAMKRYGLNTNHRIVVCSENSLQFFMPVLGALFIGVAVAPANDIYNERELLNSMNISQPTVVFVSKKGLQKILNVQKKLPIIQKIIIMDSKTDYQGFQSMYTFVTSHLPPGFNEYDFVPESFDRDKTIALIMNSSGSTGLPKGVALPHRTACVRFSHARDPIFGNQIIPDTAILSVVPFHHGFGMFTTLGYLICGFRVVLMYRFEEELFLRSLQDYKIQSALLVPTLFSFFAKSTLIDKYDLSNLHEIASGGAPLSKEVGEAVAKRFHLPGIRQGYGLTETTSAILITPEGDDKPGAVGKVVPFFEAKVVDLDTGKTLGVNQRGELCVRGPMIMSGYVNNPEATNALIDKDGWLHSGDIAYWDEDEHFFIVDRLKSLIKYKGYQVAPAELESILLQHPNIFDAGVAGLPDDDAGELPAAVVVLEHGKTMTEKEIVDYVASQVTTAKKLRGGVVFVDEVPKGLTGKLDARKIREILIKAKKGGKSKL

The test addresses Luciferin 4-monooxygenase (Photinus pyralis) (UniProt P08659). Nature of the test: Counterscreen Assay for Enhancers of SMN2 Splice Variant Expression: Interaction with Luciferase Reporter. To be noted: purified firefly luciferase, luminescence, 5 min; series mostly up to 40.3 µM. From the text:
NIH Chemical Genomics Center [NCGC] NIH Molecular Libraries Probe Production centers Network [MLPCN] MLPCN Grant: R03 MH084179-01 Assay Submitter (PI): Elliot Androphy NCGC Assay Overview: Spinal muscular atrophy (SMA) is caused by insufficient levels of the survival motor neuron protein SMN. The SMN locus on chromosome 5q13 contains two inverted copies of SMN called SMN1 and SMN2 which are 99% identical at the amino acid level. SMN1 is a fully functional protein and SMN2 skips exon 7 90% of the time. Skipping of exon 7 produces non-functional protein product. 10% of the SMN2 protein includes exon 7 and is fully functional. In the SMA disease state, mutations in the SMN1 locus are the cause of the disease state. Because only 10% of SMN2 is of the fully functional form, it is not sufficient to overcome the deficiency produced by the loss of the SMN1 product. A therapy that either increases the amount of SMN2 product made increases the inclusion of exon 7 has been proposed for the treatment of SMA. We have designed an assay to identify small molecules that can increase the amount of functional SMN2 product by appending a luciferase reporter gene after the native SMN2 gene, such that inclusion of exon 7 in the expressed product places the luciferase sequence in frame, thus generating functional luciferase enzyme. One potential source of false positives in the primary screening assay is stabilization of the reporter luciferase via direct binding. This assay attempts to identify such compounds by screening directly for luciferase activity in the absence of the cellular system.
NCGC Assay Protocol Summary: The primary screen utilizes a luciferase reporter gene assay, combining the promoter and splicing based cassettes in tandem with the major portion of the native SMN1 cDNA, and then transfected into HEK293 cells. Compounds that modulate luciferase signal presumably modulate expression of […]. In this assay, we utilize purified firefly luciferase in lieu of a cellular reporter to identify compounds interacting directly with luciferase in the primary screen. Sequence, Parameter, Value, Description (1) Reagent, 2.5 uL, Enzyme in buffer (note A) (2) Compound, 23 nL, From stock solutions (3) Time, 5 minutes, Room temp (4) Reagent#2.5 ul, Luciferase detection reagent (note B) (5) Detector, 1 sec integrate, Luminescent read on Viewlux (note C) Sigma enzyme (1 mg) considered to be MW 61,000 diluted in 357 ul assay buffer to 50 uM stock. A - Enzyme and buffer consists of 50 mM Tris-acetate pH 7.6, 10 mM Mg acetate 0.05% BSA, 0.01% Tween and 5 nM firefly luciferase B - Detection reagent = britelite plus diluted 1:10 in PBS C - Viewlux settings were 1 second integration medium sensitivity Keywords: Spinal muscular atrophy, SMA, SMN2, high throughput screening, MLSMR, MLPCN, NIH Roadmap, qHTS and NCGC
With `N#C/C(=C\Nc1ccccc1SC(F)(F)F)c1nc(-c2ccc(Cl)cc2)cs1`, the activity change, negative = inhibition was 19.5% [at 48.7 pM] (inactive).
With `O=C(Nc1ccc([N+](=O)[O-])cc1Cl)c1cc(Cl)ccc1O`, the Potency was 0.794 µM (active).
Still for that read-out and setting: the entry for `Cc1ccc(-c2nnc(-c3ccccc3)c(N3CCOCC3)n2)cc1` is “inactive”.
Regarding `Nc1ccccc1-c1nnn(CC(=O)N2CCCc3ccccc32)n1`, the activity change, negative = inhibition is 2.12% [at 48.7 pM] (inactive).
For the molecule `OCCCNc1nc(-c2ccc(Cl)cc2)nnc1-c1ccc(Br)cc1`, the Potency result was “inactive”.
Same read-out and setting: the entry for `O=c1[nH]c(=O)n(C2CCCO2)cc1Br` (stereo not given) is “inactive”; for `FC(F)(F)c1nnc(-c2ccccc2)nc1Oc1ccccc1` it is 11.2 µM (active).
Take `CCC(=O)n1nc(NCc2ccccc2OC)nc1NCc1ccccc1OC`: the activity change, negative = inhibition is -6.75% [at 48.7 pM] (inactive).
Turning to `COc1ccc(-c2csc(N3CCC(C(N)=O)(N4CCCCC4)CC3)n2)cc1`, the Potency entry is “inactive”.
Take `O=C(O)c1cccc(COc2ccc(CO)cc2Cl)c1`: the Potency is 7.08 µM (active).
Take `CCCc1sc(N2CCCC(C(N)=O)C2)nc1-c1ccccc1` (stereo not given): the Potency entry is “inactive”.
On the same count and under the same terms, to `Cc1ccc(-c2nnc(-c3ccccc3)c(-c3ccccc3)n2)cc1` belongs “inactive”; to `CN(C)CCCN(C(=O)c1cccs1)c1nc(-c2ccccc2)cs1`, “inactive”; to `O=C(Nc1nc(-c2ccc3ccccc3c2)cs1)C1CCN(S(=O)(=O)c2cccs2)CC1`, “inactive”.
Same read-out and setting: the figure for `Cc1ccc(C(=O)Cn2c3c(sc2=N)CCCC3)cc1` is 126 nM (active) and 100 nM (active); for `OCCCNc1nc(-c2ccc(Cl)cc2)nnc1-c1ccccc1` it is “inactive”; for `CC1CN(c2nc(-c3ccc(Br)cc3)nnc2-c2ccccc2)CC(C)N1` (stereo not given) it is “inactive”.
The same measure, in the same setting: the entry for `COc1ccc(-c2csc(N3CCC(c4ccccc4)CC3)n2)cc1` is “inactive”.
As to `COC(=O)C1=C(C)NC(=O)/C1=C\c1cc(C)n(-c2ccccc2F)c1C`, the activity change, negative = inhibition is 8.15% [at 48.7 pM] (inactive).
On to `Cc1nnc(-c2ccccc2)[nH]c1=O`, for which the Potency result is “inactive”.
As for `CC(/C=C/C(=O)NO)=C\[C@@H](C)C(=O)c1ccc(N(C)C)cc1`, the Potency result is “inactive”.
Consider `COc1ccc(CNC(=O)c2ccc(C(C)C)cc2)cc1`, for which the activity change, negative = inhibition is 39.8% [at 48.7 pM] (inactive).
Same read-out and setting: the figure for `O=C(Nc1cccnc1)/C(N=Nc1c(Cl)cccc1Cl)=C(\O)c1ccccc1` is -9.05% [at 48.7 pM] (inactive).
As to `Cc1ccc(C2c3c(oc4ccccc4c3=O)C(=O)N2CCCN2CCOCC2)o1` (stereo not given), the Potency was 12.6 µM (active).
For the molecule `O=[N+]([O-])c1ccc(-c2nnc(-c3ccccc3)c(NCCCO)n2)cc1`, the Potency is 11.2 µM (active).
Same read-out and setting: the entry for `c1ccc(-c2nnc(-c3ccccc3)c(-c3c[nH]c4ccccc34)n2)cc1` is “inactive”.
Consider `Nn1c(SCC(=O)NCCC2=CCCCC2)nnc1C1CCCCC1`, for which the activity change, negative = inhibition was 2.17% [at 48.7 pM] (inactive).
Still for that read-out and setting: to `O=c1cc(N2CCN(c3cccc(Cl)c3)CC2)[nH]c(=O)n1C1CCCCC1` belongs -4.08% [at 48.7 pM] (inactive); to `O=C1CCC(C(=O)Nc2cccc3ccccc23)N1` (stereo not given), 7.8% [at 48.7 pM] (inactive).
Regarding `CC(C)Nc1nc(-c2ccccc2)nnc1-c1ccccc1`, the Potency result is “inactive”.
Still for that read-out and setting: the entry for `Clc1ccc(-c2nnc(-c3ccccc3)nc2-c2c[nH]c3ccccc23)cc1` is “inactive”.
Still for that read-out and setting: the entry for `NC(=O)N1c2ccccc2C=Cc2ccccc21` is “inactive”; for `Brc1ccc(-c2nnc(-c3ccccc3)c(N3CCSCC3)n2)cc1` it is 10 µM (active); for `CCOc1ccc2nc(N3CCC(C(=O)N4CCN(c5ccccn5)CC4)CC3)sc2c1` it is “inactive”.
Still for that read-out and setting: the figure for `Fc1ccc(Oc2nc(-c3ccccc3)nnc2C(F)(F)F)cc1` is 11.2 µM (active).
On to `Cc1ccc(-c2csc(NC(=O)C3CCN(S(=O)(=O)c4cccs4)CC3)n2)cc1`, for which the Potency was 8.91 µM (active).
As for `COc1nc(-c2ccc(Cl)cc2)nnc1C`, the Potency entry is “inactive”.
Consider `COC(=O)C1=C(CN2CCc3ccccc32)NC(=O)NC1c1cc(C)ccc1C` (stereo not given), for which the activity change, negative = inhibition was 18.7% [at 48.7 pM] (inactive).
`NC(=O)C1(N2CCCCC2)CCN(c2nc(-c3ccc(Br)cc3)cs2)CC1`: the Potency result was “inactive”.
In the case of `O=C(NCc1cccs1)C(=O)NCC1OCCCN1S(=O)(=O)c1ccccc1` (stereo not given), the activity change, negative = inhibition is 14.3% [at 48.7 pM] (inactive).
